Test results taken from PubChem BioAssay.

Experiments:
[1] = tested on: Human papillomavirus type 1a protein E7 (residues 44-93); test: small molecules binding HPV E7 44-93 – biochemical, small-molecule microarray, residues 44-93, 635 nm fluorescence, primary screen (AID 1108); conditions: fluorescence 635 nm, higher = more signal;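 also: E7 fragment applied at 1 µg/mL in TBST for 1 h at 4 C; score combines spot fluorescence with its signal to noise ratio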
[2] = hepatitis C replication reporter changes, two-sided – Huh7 cells, luciferase reporter, HCV replication inhibitor project, primary screen (AID 1109); conditions: Huh7 HCV replicon luciferase reporter, 48 h; higher = more signal;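 also: huh7 hepatoma cells harbouring a luciferase neomycin HCV replicon reporter; luciferase luminescence as measure of HCV replicon replication; test concentration not given here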
[3] = target: Left-right determination factor 2 (Homo sapiens) (UniProt O00292); test: small molecules binding LEFTY2 protein – biochemical, small-molecule microarray, 635 nm fluorescence scan, primary screen (AID 1110); conditions: higher = more signal
Chain of Left-right determination factor 2 (Homo sapiens) (O00292 whole entry, looked up): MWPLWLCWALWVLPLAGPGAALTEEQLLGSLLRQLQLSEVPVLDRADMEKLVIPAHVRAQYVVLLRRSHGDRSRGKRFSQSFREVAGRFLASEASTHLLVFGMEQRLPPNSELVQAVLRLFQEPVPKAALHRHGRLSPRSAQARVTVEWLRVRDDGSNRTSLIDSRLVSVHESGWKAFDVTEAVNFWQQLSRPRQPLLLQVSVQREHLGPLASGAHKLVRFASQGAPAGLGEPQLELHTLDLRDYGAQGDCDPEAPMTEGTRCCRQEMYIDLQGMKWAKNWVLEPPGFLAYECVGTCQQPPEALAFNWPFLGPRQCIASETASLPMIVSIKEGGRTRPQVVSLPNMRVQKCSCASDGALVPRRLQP

[4] = target: Calmodulin-1 (Homo sapiens) (UniProt P0DP23); test: small molecules binding calmodulin-1 with EGTA – biochemical, small-molecule microarray, Cy5-labelled CALM1, profiling panel (AID 1111); conditions: Cy5-CALM1 binding fluorescence, higher = more signal;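 also: labelled calmodulin applied in Tris saline Tween buffer holding calcium plus EGTA and DTT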
[5] = target: Calmodulin-1 (Homo sapiens) (UniProt P0DP23); test: small molecules binding Ca-loaded calmodulin-1 – biochemical, small-molecule microarray, Cy5-labelled CALM1, plus calcium, artefact control for SMM control-protein annotation, profiling panel (AID 1112); conditions: Cy5-CALM1 binding fluorescence, higher = more signal;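 also: score merges spot fluorescence with signal to noise from triplicate slides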
[6] = probe aWnt5a binding to arrayed compounds – biochemical, biotinylated probe, 635/667 nm fluorescence, primary screen (AID 1113); conditions: small-molecule microarray, higher = more signal;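 also: score merges 667 nm fluorescence intensity with signal-to-noise per printed feature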
[7] = probe aShh binding to arrayed compounds – biochemical, biotinylated probe, 635/667 nm fluorescence, primary screen (AID 1114); conditions: small-molecule microarray, higher = more signal;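 also: probe is biotin-labelled aShh protein from a stem cell growth factor screen; measures binding of labelled protein to compounds printed on the slide; score merges feature fluorescence at 667 nm with signal-to-noise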
[8] = probe aNog binding to arrayed compounds – biochemical, biotinylated probe, 635/667 nm fluorescence, primary screen (AID 1115); conditions: small-molecule microarray, higher = more signal;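 also: probe is biotinylated aNog protein used at 0.15 µg/mL for 1 h at 4 C; z-score combines 667 nm fluorescence of each spot with its signal to noise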
[9] = target: Torsin-1A-interacting protein 1 (Homo sapiens) (UniProt Q5JTV8); test: compound microarray binding of lysate hLAP1 – cell lysate, small-molecule microarray, COS7 lysate, 635/667 nm fluorescence, primary screen (AID 1116); conditions: 635 nm fluorescence, higher = more signal
Chain of Torsin-1A-interacting protein 1 (Homo sapiens) (Q5JTV8 whole entry, looked up): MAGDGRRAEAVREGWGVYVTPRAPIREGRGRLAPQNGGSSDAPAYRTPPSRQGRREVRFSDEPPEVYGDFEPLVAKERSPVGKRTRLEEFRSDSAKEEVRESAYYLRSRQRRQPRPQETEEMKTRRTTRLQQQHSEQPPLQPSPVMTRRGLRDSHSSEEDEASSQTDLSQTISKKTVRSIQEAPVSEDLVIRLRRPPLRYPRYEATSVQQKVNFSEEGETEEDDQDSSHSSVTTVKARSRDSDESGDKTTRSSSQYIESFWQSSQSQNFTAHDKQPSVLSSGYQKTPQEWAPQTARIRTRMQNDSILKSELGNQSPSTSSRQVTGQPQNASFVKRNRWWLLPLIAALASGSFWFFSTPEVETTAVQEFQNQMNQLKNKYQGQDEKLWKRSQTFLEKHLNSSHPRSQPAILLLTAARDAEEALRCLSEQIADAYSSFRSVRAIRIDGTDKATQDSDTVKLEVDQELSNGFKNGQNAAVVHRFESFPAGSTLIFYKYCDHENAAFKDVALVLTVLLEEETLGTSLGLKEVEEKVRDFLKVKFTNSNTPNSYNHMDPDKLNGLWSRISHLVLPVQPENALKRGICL

[10] = target: Alpha-bungarotoxin (Bungarus multicinctus) (UniProt P60615); test: compounds binding labelled alpha-BTX control protein – biochemical, small-molecule microarray, Alexa647 label, 635/667 nm fluorescence, artefact control for SMM control protein annotation, profiling panel (AID 1117); conditions: alpha-BTX-A647 binding fluorescence, higher = more signal
Chain of Alpha-bungarotoxin (Bungarus multicinctus) (P60615 whole entry, looked up): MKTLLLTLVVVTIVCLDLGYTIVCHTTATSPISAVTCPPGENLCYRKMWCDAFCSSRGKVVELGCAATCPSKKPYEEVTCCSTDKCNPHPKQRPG

Row | Structure (SMILES) | composite z-score [1] | z-score [2] | composite z-score [3] | composite z-score [4] | composite z-score [5] | composite z-score [6] | composite z-score [7] | composite z-score [8] | composite z-score [9] | composite z-score [10]
1 | CC(C)(C)OC(=O)CC[C@]1(C(=O)N2CCCCC2)N=C(c2ccc(OCCCO)cc2)O[C@H]1c1ccccc1N=[N+]=[N-] | 1.43 | 0.6 | 0.376 | 2.25 | 1.38 | 0.152 | -0.385 | 0.207 | 1.47 | 0.823
2 | COC(=O)C(CC#Cc1ccc2c(c1)[C@]1(C(=O)N2)[C@H](c2ccc(OCCO)cc2)N2[C@H](c3ccccc3)[C@H](c3ccccc3)OC(=O)[C@H]2[C@@H]1C(=O)NC[C@H](O)c1ccccc1)C(=O)OC | 1.17 | -1.39 | -0.0571 | 0.794 | 0.524 | -0.0346 | 0.356 | 0.333 | -0.585 | 2.1
3 | COC(=O)[C@@]1(Cc2ccc(OC)cc2)[C@H]2c3cc(C(=O)N4CCCC4)n(Cc4ccccn4)c3C[C@H]2CN1C(=O)c1ccccc1 | 1.48 | -1.52 | -0.662 | 1.42 | 0.816 | 0.202 | -0.0069 | 2.04 | 1.07 | 0.65
4 | Cc1ccc([C@H]2C(C(=O)O)=C[C@@H](C)N2S(=O)(=O)c2ccc(C)cc2)cc1 | 0.801 | 0.537 | -0.942 | 1 | 0.0248 | -0.0478 | 0.0062 | -0.0827 | 0.917 | 1.57
5 | COC(=O)c1c(CC[C@@H](CO)NC(=O)N[C@@H](Cc2ccccc2)Cn2cc(C3(O)CCCCC3)nn2)oc(C(C)=O)c1C(=O)OC | 1.28 | -1.47 | 0.693 | 0.267 | -0.36 | -0.096 | -0.142 | -0.449 | 0.639 | 0.519
6 | COCCOC(=O)N1C(=O)[C@@]2(c3cc(C#CC4(O)CCCCCC4)ccc31)[C@H](C(=O)N1CCCCCCC1)[C@H]1C(=O)O[C@H](c3ccccc3)[C@H](c3ccccc3)N1[C@@H]2c1ccccc1OCCO | 1.42 | -1.61 | 0.487 | 1.79 | 1.22 | 0.265 | 0.906 | 2.36 | 1.62 | 1.49
7 | C[C@]1(C(=O)NCc2ccccc2)c2ccccc2C(=O)N(Cc2cc(F)cc(C(F)(F)F)c2)[C@H]1c1ccc(CO)cc1 | 0.376 | -0.44 | -1.57 | -0.595 | 0.173 | -0.0685 | 0.0469 | -0.427 | -0.168 | 0.0471
8 | CCOC(=O)[C@H]1C/C=C/C[C@H](C(=O)OCC)C(=O)O[C@H]2[C@@H](OC)O[C@H](CO)[C@@H](OC(=O)Nc3ccc4c(c3)OCO4)[C@@H]2OC1=O | 0.433 | -3.52 | -0.261 | 0.346 | 0.152 | 0.0608 | 0.28 | 0.122 | 0.591 | 0.167
9 | C=CCNC(=O)[C@@H]1[C@H]2C(=O)O[C@H](c3ccccc3)[C@H](c3ccccc3)N2[C@H](c2ccc(O)cc2)[C@@]12C(=O)N(C(=O)OCCOC)c1ccccc12 | 1.2 | -1.43 | -0.211 | 0.922 | -0.42 | -0.0478 | -0.0904 | 0.215 | 1.12 | 2.27
10 | [N-]=[N+]=Nc1ccccc1C[C@]1(C(=O)NCCN2CCOCC2)N=C(c2ccc(OCCCO)cc2)O[C@H]1c1ccccc1 | 1.03 | -1.99 | -0.0447 | 0.169 | 0.129 | -0.103 | 0.123 | -0.465 | 1.44 | 0.968
11 | Cc1ccc(S[C@]2(C(=O)NC3CC3)CC(=O)N(Cc3ccccc3)[C@@H]2c2ccc(CO)cc2)cc1 | -0.269 | -0.921 | -1.19 | -0.274 | 0.176 | -0.197 | -0.237 | 0.314 | 1.39 | 0.848
12 | COC(=O)c1ccc(C(O)C2C=CC3C(=O)N(c4ccccc4)C(=O)C3N2Nc2ccc(C#N)cc2)o1 (stereo not given) | 1.18 | -0.133 | 0.196 | -0.118 | -0.637 | 0.0136 | 0.582 | 0.363 | 0.681 | -0.187
13 | COCCOC(=O)N1C(=O)[C@@]2(c3cc(C#CCC(C(=O)OC)C(=O)OC)ccc31)[C@H](c1ccc(O)cc1)N1[C@H](c3ccccc3)[C@H](c3ccccc3)OC(=O)[C@H]1[C@@H]2C(N)=O | 0.698 | -0.633 | 0.715 | 0.537 | -0.259 | 0.0297 | 0.0469 | 1.29 | 1.03 | 0.944
14 | C[N+](C)(C)CCCCCCNC(=O)[C@H]1C[C@H]2C(=O)N3CCC[C@H]3C(=O)N2[C@H]1c1ccc(O)cc1 | 1.41 | 0.741 | 0.26 | 0.0573 | -0.965 | -0.178 | 0.0639 | -0.29 | 0.541 | -0.37
15 | CCN(CC)c1ccc(N2CC=CC34O[C@@H]5C=CCCOC(=O)C5[C@H]3C(=O)N(CCCCCO)[C@@H]4C2=O)cc1 (stereo not given in full) | -0.668 | 0.348 | -0.48 | -1.15 | -1.45 | -0.0721 | 0.0756 | -0.025 | 1.04 | -0.66
16 | COc1ccc(CCNC(=O)[C@@]2(Sc3ccc(C)cc3)CC(=O)N(Cc3ccccc3Cl)[C@@H]2c2ccc(CO)cc2I)cc1 | 0.552 | -1.98 | -0.736 | -0.252 | -0.0371 | -0.184 | 0.157 | 0.384 | 1.08 | 0.42
17 | COCCOC(=O)N1C(=O)[C@@]2(c3cc(C#CCCO)ccc31)[C@H](c1ccccc1OCCO)N1[C@H](c3ccccc3)[C@H](c3ccccc3)OC(=O)[C@H]1[C@@H]2C(=O)N1CCN(c2ncccn2)CC1 | 1.43 | -1.92 | 1.15 | 1.33 | 0.569 | 0.203 | 0.141 | 0.435 | 1.16 | 0.994
18 | C=CCNC(=O)[C@@H]1[C@H]2C(=O)O[C@H](c3ccccc3)[C@H](c3ccccc3)N2[C@H](c2ccccc2OCCO)[C@@]12C(=O)Nc1ccc(C#CC3=CCCCC3)cc12 | 1.41 | -3.27 | 0.604 | 1.09 | 0.17 | -0.0523 | 0.0611 | -0.278 | 0.668 | 1.24
19 | CC(C)N1CC=CC23O[C@@H]4C=CCOC(=O)[C@@H]4[C@H]2C(=O)N(CCO)[C@@H]3C1=O (stereo not given in full) | 0.723 | -0.0497 | -1.65 | -0.248 | 0.641 | -0.206 | -0.11 | -0.178 | 0.0566 | -1.15
20 | O=C1c2ccccc2[C@@]2(Cc3ccccc3N(Cc3ccccc3)C2=O)[C@H](c2ccc(CO)cc2)N1C1CCCCC1 | 0.438 | -0.717 | 0.186 | 0.0329 | -0.105 | -0.202 | 0.0062 | -0.444 | -0.345 | 0.0868
21 | CCOC(=O)C1=C[C@@H](C(C)C)N(S(=O)(=O)c2ccc(C)cc2)[C@H]1c1ccc(C(C)C)cc1 | 1.35 | -2.16 | 0.524 | 1.33 | -0.144 | -0.0735 | -0.138 | -0.58 | 0.324 | 1.1
22 | COCCOC(=O)N1C(=O)[C@@]2(c3cc(C#CCC(C(=O)OC)C(=O)OC)ccc31)[C@H](c1ccccc1OCCO)N1[C@H](c3ccccc3)[C@H](c3ccccc3)OC(=O)[C@H]1[C@@H]2C(=O)N1CCc2cc(OC)c(OC)cc2C1 | 1.2 | -1.79 | 0.958 | 1.54 | 0.0013 | -0.363 | -0.148 | -0.289 | 0.496 | 0.942
23 | COc1ccc(CCN2C(=O)[C@@]3(Cc4ccccc42)c2ccccc2C(=O)N(Cc2ccccc2Cl)[C@H]3c2ccc(CO)cc2)cc1 | -0.782 | 0.0889 | -0.622 | 0.102 | 0.45 | -0.176 | -0.138 | -0.272 | 0.0577 | 0.0121
24 | COc1cc(C(O)C2C=CC3C(=O)N(c4ccccc4)C(=O)C3N2Nc2ccc(C#N)cc2)cc(OC)c1OC (stereo not given) | 0.626 | 0.0783 | 0.305 | 2.23 | 1.19 | 0.0115 | 0.214 | 1.42 | 1.52 | 2.79
25 | CCOC(=O)C1=CC[C@@H](c2ccccc2)N(S(=O)(=O)c2ccc(C)cc2)[C@H]1C(=O)OCC | 0.841 | -3.08 | -0.0319 | 0.784 | 0.289 | 0.177 | 0.77 | 0.137 | 0.962 | 0.384
